According to PubChem BioAssay:
Several values for one entry are separate records, joined by “and”; a condition that tells them apart may be missing. Identical values can stand only once. Activity calls are given as the source filed them. Rule as the data show it, unless noted: active = inhibition above about 80%; inactive = the rest.

What was measured:
[1] = tested on: Aerobactin synthetase IucA (Klebsiella pneumoniae); experiment: IucA aerobactin synthetase inhibitors, biochemical, Tocris library, absorbance (AID 1345561; call rule not given here;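 also: 100% = enzyme without compound and 0% = no enzyme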); conditions: purified IucA enzyme assay, absorbance (OD) read-out; stronger effect = lower value;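 tested at 8 µM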
[2] = sensitizers of A549 cells to miR-34 induction, primary screen, imaging, A549 dox-inducible miR-34, nuclei and caspase counts (AID 1347080;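 active = compounds whose cell count with miR-34 switched on is under 0.7 times the count with it off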); conditions: A549 miR-34 inducible, Hoechst nuclei count, 48 h
[3] = survival rescue of mitochondrial mutant cells in low glucose, primary screen, MELAS cybrids, Rieske KO mouse fibroblasts, CellTiter-Glo (AID 1508586;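 active = mean z-score across replicates of 1.96 or higher in either the MELAS or the Rieske mutant cell line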;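 also: z relative to plate mean and SD of compound and empty wells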)
[4] = viability rescue of complex I mutant cybrids, primary screen, cell-based, galactose medium, ATP luminescence (AID 1645843;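 active = z-score of at least 1.8 in each of two replicates, scored against plate mean and spread of sample wells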;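 also: positive z means more ATP and so rescue of galactose-driven cybrid death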); conditions: complex I mutant cybrid cells, 72 h, stronger effect = higher value
[5] = LFS_MB_P medulloblastoma growth inhibition, cell-based, chromothripsis tumors, cisplatin or BGB combos (AID 1671449); conditions: LFS_MB_P medulloblastoma cells;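 also: cells exposed for 96 hours; 0% = vehicle DMSO and 100% = killing by high DMSO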
[6] = HDN33 neuroblastoma growth inhibition, cell-based, chromothripsis tumors, cisplatin or BGB combos (AID 1671450); conditions: HDN33 neuroblastoma cells, stronger effect = higher value;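 also: cells exposed to compound for four days; 0% = vehicle DMSO and 100% = cell killing by high DMSO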
[7] = ICB984 medulloblastoma cell growth inhibition, synergistic combos for chromothripsis tumors, cisplatin or BGB combos (AID 1671451; call rule not given here;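 also: cells exposed for 96 hours before readout; 0% = vehicle DMSO and 100% = killing by high DMSO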); conditions: ICB984 medulloblastoma cells, drug combinations, stronger effect = higher value
[8] = LFS_MB_1R medulloblastoma cell growth inhibition, synergistic combos for chromothripsis tumors, cisplatin or BGB combos (AID 1671452); conditions: LFS_MB_1R medulloblastoma cells, stronger effect = higher value;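 also: cells exposed for 96 hours before readout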
[9] = HTB85 osteosarcoma cell growth inhibition, synergistic combos for chromothripsis tumors, BGB or cisplatin IC20 combos (AID 1671453); conditions: HTB85 osteosarcoma cells, drug combinations, stronger effect = higher value;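 also: cells exposed for 96 hours before readout; 0% = vehicle DMSO and 100% = high DMSO killing control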
[10] = CRL2098 osteosarcoma cell growth inhibition, synergistic combos for chromothripsis tumors, BGB or cisplatin IC20 combos (AID 1671454); conditions: CRL2098 osteosarcoma cells, drug combinations, stronger effect = higher value;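 also: cells exposed for 96 h before readout; 0% = vehicle DMSO and 100% = killing by high DMSO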
[11] = HD-MB03 medulloblastoma cell growth inhibition, synergistic combos for chromothripsis tumors, BGB or cisplatin IC20 combos (AID 1671455; in the data active = inhibition above about 83%;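 also: 0% = vehicle DMSO and 100% = high DMSO as cytotoxic control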); conditions: HD-MB03 medulloblastoma cells, stronger effect = higher value
[12] = UWB1.289 ovarian carcinoma cell growth inhibition, synergistic combos for chromothripsis tumors, BGB or cisplatin combos (AID 1671456); conditions: UWB1.289 ovarian carcinoma cells, stronger effect = higher value;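 also: cells exposed to compound for four days; 0% = vehicle DMSO and 100% = killing by high DMSO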
[13] = LFS_MB_2R medulloblastoma cell growth inhibition, synergistic combos for chromothripsis tumors, cisplatin combos (AID 1671457); conditions: LFS_MB_2R medulloblastoma cells, stronger effect = higher value;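 also: cells exposed to compound for four days before readout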
[14] = MDA-MB-436 breast carcinoma cell growth inhibition, synergistic combos for chromothripsis tumors, BGB or cisplatin combos (AID 1671458; call rule not given here;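 also: cells exposed for 96 hours; 0% = vehicle DMSO and 100% = killing by high DMSO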); conditions: MDA-MB-436 breast carcinoma growth inhibition, drug combinations, stronger effect = higher value
[15] = UWB1.289_BRCA1 ovarian cancer growth, cell-based, BGB or cisplatin combinations (AID 1671459); conditions: UWB1.289 BRCA1 ovarian carcinoma, drug combinations, stronger effect = higher value
[16] = human astrocyte viability loss, single and combined drugs, cytotoxicity control for chromothriptic childhood tumor combination screen, cell-based, BGB or cisplatin IC20 combos (AID 1671460); conditions: Human astrocytes, drug combinations, stronger effect = higher value;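 also: cells exposed to compounds for 96 hours before viability readout; 0% = vehicle and 100% = killing control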
[17] = growth inhibition of BT084 medulloblastoma cells, cell-based, ICGC_MB145, cisplatin and BGB IC40 combos (AID 1671461); conditions: drug combinations, stronger effect = higher value;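 also: cells exposed to drugs for 96 hours; 0% = vehicle DMSO and 100% = high DMSO full killing control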
[18] = growth inhibition of RCMB18 medulloblastoma cells, cell-based, cisplatin and BGB IC40 combos (AID 1671462); conditions: stronger effect = higher value;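 also: cells exposed to compound for four days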
[19] = growth inhibition of CRL1545 osteosarcoma cells, cell-based, cisplatin and BGB IC20 combos (AID 1671464); conditions: stronger effect = higher value;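 also: cells exposed to compound for 96 hours before readout; 0% = vehicle DMSO and 100% = high DMSO killing control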
[20] = inhibitors of Cryptococcus chitosan production, flow cytometry, Cibacron Brilliant Red staining (AID 1347148; call rule not given here;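 also: compound exposure lasted three days at 37 degrees C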); conditions: Cryptococcus neoformans chitosan, stronger effect = lower value; at 10 µM unless noted
[21] = stronger effect = lower value, cell number ratio, induced over uninduced
[22] = measured here: relative caspase fold change +Dox/-Dox
[23] = measured here: total cells with miR-34 induction, stronger effect = lower value
[24] = measured here: total cells without miR-34 induction
[25] = MELAS cybrid survival, CellTiter-Glo 48 h, stronger effect = higher value
[26] = Rieske KO mouse fibroblast survival, CellTiter-Glo 72 h
[27] = measured here: combination with BGB IC40, at 0.05 µM
[28] = measured here: with BGB IC20 combination, at 0.5 µM
[29] = measured here: with cisplatin IC20 combination, at 0.5 µM
[30] = measured here: combination with cisplatin, at 0.5 µM
[31] = measured here: combination with cisplatin, at 5 µM

What does the source list for `O=C(COc1cccc2c(=O)[nH]ccc12)c1ccccc1`?
remaining activity [1]: 129% (inactive); fold change [2, 21]: 0.93 (inactive) and 0.917 (inactive); fold change [2, 22]: 0.39 and 1.29; cell count [2, 23]: 8870 and 8400; cell count [2, 24]: 9530 and 9170; z-score [3, 25]: -0.468 (inactive); z-score [3, 26]: 0.438; z-score [4]: -0.28 (inactive); inhibition ([5]; at 0.5 µM, stronger effect = higher value): -16.5% (inactive); inhibition ([5]; measured here: combination with BGB IC20, at 0.005 µM): -16.8%; inhibition ([5]; measured here: combination with BGB IC40, at 0.005 µM): -36.3%; inhibition [5, 27]: -53.7%; inhibition ([5]; measured here: combination with cisplatin, at 0.5 µM, stronger effect = higher value): -36.1%; inhibition ([5]; measured here: combination with cisplatin, at 5 µM, stronger effect = higher value): -39.6%; inhibition ([6]; BGB combo, at 5 µM): -30.5%; inhibition ([6]; at 0.5 µM): -19.3% (inactive); inhibition ([6]; cisplatin combo, at 5 µM): 0.128%; inhibition [6, 28]: -14.4%; inhibition [6, 29]: -33.6%; inhibition ([6]; single agent, at 5 µM): 5.27%; inhibition ([7]; BGB IC20 combo, at 0.005 µM): -2.15%; inhibition ([7]; BGB IC40 combo, at 0.005 µM): -17.7%; inhibition ([7]; BGB IC40 combo, at 0.05 µM): -10.1%; inhibition ([7]; at 0.5 µM): -21.4% (inactive); inhibition ([7]; cisplatin combo, at 0.05 µM): -14.1%; inhibition ([7]; cisplatin combo, at 0.5 µM): -12.6%; inhibition ([7]; cisplatin combo, at 5 µM): -29.1%; inhibition ([7]; measured here: 5 uM single agent, at 5 µM): -6.87%; inhibition ([8]; at 0.5 µM): -3.67% (inactive); inhibition [8, 27]: 3.04%; inhibition [8, 30]: 4.91%; inhibition [8, 31]: -55.9%; inhibition ([9]; at 0.5 µM): -2.5% (inactive); inhibition ([9]; measured here: with BGB IC20, at 0.5 µM): -2.96%; inhibition ([9]; measured here: with BGB IC20, at 5 µM): -14.8%; inhibition ([9]; measured here: with cisplatin IC20, at 0.5 µM): -15.8%; inhibition ([9]; measured here: with cisplatin IC20, at 5 µM): -9.52%; inhibition ([9]; single agent, at 5 µM): -11.8%; inhibition ([10]; at 0.5 µM): -77.2% (inactive); inhibition ([10]; measured here: combination with BGB at IC20, at 0.5 µM): -43.7%; inhibition ([10]; measured here: combination with cisplatin at IC20, at 0.5 µM): -122%; inhibition ([11]; at 0.5 µM): -12.7% (inactive); inhibition ([11]; measured here: combo with BGB at IC20, at 0.5 µM): -9.35%; inhibition ([11]; measured here: combo with cisplatin at IC20, at 0.5 µM): -24.1%; inhibition ([12]; at 0.5 µM): -8.68% (inactive); inhibition ([12]; measured here: inhibition with BGB combination, at 0.05 µM): -22.4%; inhibition ([12]; measured here: inhibition with cisplatin combination, at 0.05 µM): -23.8%; inhibition ([13]; at 0.5 µM): -15.2% (inactive); inhibition [13, 30]: -23.3%; inhibition [13, 31]: -11.3%; inhibition ([14]; at 0.5 µM): -8.48% (inactive); inhibition ([14]; measured here: BGB combination, at 0.5 µM): -12.1%; inhibition ([14]; measured here: BGB combination, at 5 µM): -20.7%; inhibition ([14]; measured here: cisplatin combination, at 0.5 µM): -11.8%; inhibition ([14]; measured here: cisplatin combination, at 5 µM): -15.5%; inhibition ([15]; BGB combination, concentration series, at 5 µM): 17.1%; inhibition ([15]; at 0.5 µM): -4.72% (inactive); inhibition ([15]; cisplatin combination, concentration series, at 5 µM): -1.24%; inhibition ([16]; at 0.5 µM): 18.8% (inactive); inhibition ([16]; measured here: combo with BGB IC20, at 0.5 µM): 3.19%; inhibition ([16]; measured here: combo with cisplatin IC20, at 0.5 µM): 27.2%; inhibition ([17]; at 0.5 µM): -16.5% (inactive); inhibition ([17]; cisplatin combination, at 0.5 µM): -34.9%; inhibition ([17]; cisplatin combination, at 5 µM): -2.7%; inhibition ([17]; measured here: BGB IC40 combination 0.05 uM, at 0.05 µM): -29.5%; inhibition ([17]; single agent, at 5 µM): 2.36%; inhibition ([18]; at 0.5 µM): -1.53% (inactive); inhibition ([18]; cisplatin combo, at 5 µM): -22.8%; inhibition ([18]; measured here: BGB IC40 combination, at 0.05 µM): -14.7%; inhibition [18, 30]: -4%; inhibition ([18]; single agent, at 5 µM): -18.5%; inhibition ([19]; at 0.5 µM): -12.7% (inactive); inhibition [19, 28]: -33.3%; inhibition [19, 29]: -4%; inhibition ([19]; single agent, at 0.05 µM): 2.29%; inhibition ([19]; single agent, at 5 µM): -29.9%

For `CNC(CC(=O)O)C(=O)O` (centres undefined), which remaining activity [1] is on record?
Its remaining activity is 97.3% (inactive).

What about the fold change [2, 21] of the same compound?
Its fold change is 0.825 (inactive) and 1.05 (inactive).

And the fold change [2, 22]?
Its fold change is 1.55 and 0.67.

What about the cell count [2, 23] of the same compound?
Its cell count is 8200 and 8440.

And the cell count [2, 24]?
The cell count was 9940 and 8040.

And the z-score [3, 25]?
Its z-score is -0.165 (inactive).

And the z-score [3, 26]?
The z-score was -0.287.

What about the z-score [4] of the same compound?
Its z-score is 0.29 (inactive).

For `O=C(O)CCC/C=C\C[C@@H]1CO[C@H](C(F)(F)F)O[C@@H]1c1ccccc1O`, which remaining activity [1] is on record?
Its remaining activity is 111% (inactive).

What about the fold change [2, 21] of the same compound?
The fold change was 0.924 (inactive).

And the fold change [2, 22]?
Its fold change is 0.777.

What about the cell count [2, 23] of the same compound?
The cell count was 7790.

What about the cell count [2, 24] of the same compound?
The cell count was 8430.

And the z-score [4]?
The z-score was 0.14 (inactive).

With `NC(=NCCc1ccc(I)cc1)SCCCC1CNCN1` (centres undefined) as the compound, how does the remaining activity [1] read?
The remaining activity was 98% (inactive).

And the fold change [2, 21]?
The fold change was 1.01 (inactive).

And the fold change [2, 22]?
Its fold change is 0.754.

What about the cell count [2, 23] of the same compound?
The cell count was 6720.

What about the cell count [2, 24] of the same compound?
The cell count was 6680.

What about the z-score [4] of the same compound?
Its z-score is -0.645 (inactive).

For `O=C1c2ccccc2C(Cc2ccnc(F)c2)(Cc2ccnc(F)c2)c2ccccc21`, which remaining activity [1] is on record?
The remaining activity was 102% (inactive).

And the fold change [2, 21]?
The fold change was 0.93 (inactive).

And the fold change [2, 22]?
Its fold change is 1.37.

And the cell count [2, 23]?
Its cell count is 8150.

What about the cell count [2, 24] of the same compound?
Its cell count is 8760.

And the z-score [4]?
Its z-score is 0.3 (inactive).

Which remaining activity [1] does the source give for `COC(=O)C1=C(C)NC(C)=C([N+](=O)[O-])[C@H]1c1ccccc1C(F)(F)F` here?
The remaining activity was 113% (inactive).

What about the fold change [2, 21] of the same compound?
Its fold change is 0.834 (inactive).

What about the fold change [2, 22] of the same compound?
The fold change was 1.13.

What about the cell count [2, 23] of the same compound?
Its cell count is 7130.

What about the cell count [2, 24] of the same compound?
Its cell count is 8550.

And the fold fluorescence [20]?
Its fold fluorescence is 5.36 [at 140.3 µM] (inactive).

And the z-score [4]?
The z-score was -0.645 (inactive).
